# Measured values: PubChem BioAssay (NCI)
# The panel holds about 83,000 compounds, 20% with a hit somewhere; the sample as a whole holds those more often.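 Negative percent growth values reflect cell death: -40 means 40% of the cells present at the start died, and -100 means all died.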 Active and inactive are the calls of the source.
# Tested on: HT29 colon
# Experiment: NCI-60 one-dose screen, 48 h (100 = growth as untreated, 0 = no growth, -100 = all killed)
# Conditions: 10 µM unless noted
# Experimental: Growth inhibition of the HT29 human tumor cell line is measured as a screen for anti-cancer activity. Cells are grown in 96 well plates and exposed to the test compound for 48 hours. Compounds are tested at a single concentration, which is 10^-5 M for most compounds. The reported endpoint is percent growth (GI% or GIPRCNT), where numbers from 0 - 100% represent growth inhibition, and numbers from -100% - 0 represent cell death. For example, a value of 40 represents 60% growth inhibition. A value of 0 means no net growth occurred over the course of the experiment. A value of -40 indicates 40% of cells at the beginning of the experiment died by the end of the experiment. A value of -100 means all cells are dead at the end of the experiment.
# NCI-60 Human Tumor Cell Lines Screen was performed using the standard one-dose NCI protocol, which is described in more detail at https://dtp.cancer.gov/discovery_development/nci-60/default.htm.
# Compounds with GIPRCNT values below 10 were considered active. Activity score was based on GIPRCNT using the following formula: […]
# Score is 0 for GIPRCNT values of 100 or above, 50 for GIPRCNT values of 0, and 100 for GIPRCNT values of -100.
row,SMILES,growth
1,Nc1ccc2c3c(cccc13)-c1ccccc1-2,108% (inactive)
2,COc1ccc2[nH]cc(/C=C3/C(=O)Nc4ccc(F)cc43)c2c1,79.1% (inactive)
3,O=C(NN(C(=O)c1ccccc1)c1cccs1)c1ccccc1,98.5% (inactive)
4,CSc1nc2c(c(=O)[nH]1)C(c1ccc(Cl)cc1)C1=C(N2)/C(=C/c2ccc(Cl)cc2)CNC1 (stereo not given),-36.6% (active)
5,N#Cc1c(N2CCOCC2)nc2sc3cc(Cl)ccc3n2c1=N,98.5% (inactive)
6,Cc1cc(C)n(C(=O)c2nn(-c3ccc(Cl)cc3)cc2O)n1,97.7% (inactive)
7,CC1(C)OC(=O)C(=Cc2ccccc2Br)C(=O)O1,103% (inactive)
8,CCC(CCC(C)C1CCC2C3CC=C4CC(O)CCC4(C)C3CCC12C)C(C)C (stereo not given) (tested in a mixture with another compound),98.9% (inactive)
9,CCOC(Cc1c(N)[nH]c(=S)[nH]c1=O)OCC,99.2% (inactive)
10,Oc1[nH]c2ccc(Cl)cc2c1/C=c1/ccc2c(c1)N=C(c1ccc(C(F)(F)F)cc1)N=2,42.2% (inactive)
11,O=C(O)c1ccccc1C(=O)OC1CCCC2CCCC21 (stereo not given),100% (inactive)
12,Cn1cc(-c2csc(-c3cn(C)c4ncccc34)n2)c2cc(Br)cnc21,100% (inactive)
13,CCN(CC)c1ccc(CN(CC(=O)c2ccc(Cl)c(Cl)c2)Cc2ccccc2)cc1,105% (inactive)
14,COc1cc(-c2cc(C(=O)Nc3nc4ccccc4s3)nc3cc(-c4ccccc4)nn23)cc(OC)c1OC,17.4% (inactive)
15,Cc1ccc(C(C)C)cc1NC(=O)Nc1ccc([N+](=O)[O-])cc1,12.4% (inactive)
16,CCCCCCCCCCCCNc1ncnc2[nH]ncc12,97.9% (inactive)
17,COc1cc2c(c(OC)c1OC)CCc1cnoc1-2,99.4% (inactive)
18,O=C1N(C2CCCCC2)C(=O)N1C1CCCCC1,44.9% (inactive)
19,Oc1ccccc1/C=N\Nc1ccccc1,95.9% (inactive)
20,O=C(CCc1nnc2sc(-c3ccc(Cl)cc3Cl)nn12)c1nc2ccccc2[nH]1,-12.9% (active)

row,SMILES,growth
1,CCOC(=O)C1C(=O)OC2CCCCC21 (stereo not given),110% (inactive)
2,COc1ccc(/C=C2\NC(=S)NC2=O)cc1,110% (inactive)
3,COc1cccc2c1C(=O)c1c(O)c3c(c(O)c1C2=O)C[C@@](O)(/C(C)=N/NC(=O)c1cccc([N+](=O)[O-])c1)C[C@@H]3OC1CC(N)C(O)C(C)O1 (stereo not given in full),-53.7% (active)
4,Cn1cc(-c2csc(-c3c[nH]c4ncccc34)n2)c2cc(Br)cnc21,50.6% (inactive)
5,CN1CCCC1c1cccnc1 (stereo not given),115% (inactive)
6,COc1ccc(/C=C(\C#N)c2ccccc2)cc1,85.5% (inactive)
7,O=C(/C=C/c1ccc(O)c(O)c1)N1CCN(c2ccc(Cl)cc2)CC1,80.1% (inactive)
8,COc1c(C)c2c(c(O)c1C/C=C(\C)CCC(=O)OCCN1CCOCC1)C(=O)OC2,1.17% (active)
9,O=C1/C(=C/c2ccc([N+](=O)[O-])o2)Oc2ccc(Cl)cc21,-15.3% (active)
10,COc1cc(OC)c2cc(C(=O)O)c(=O)oc2c1,119% (inactive)
11,O=c1cc(-c2cccnc2)oc2c1ccc1ccccc12,59% (inactive)
12,O=C(/C=C/c1cc2ccccc2[nH]c1=O)c1ccc(Cl)cc1,6.1% (active)
13,COc1ccc(CCN2CCCN3C2=Nc2ccccc2S3(=O)=O)cc1,13.7% (inactive)
14,CN(C)c1nc(-c2ccco2)n2nc(-c3ccco3)cc2n1,96.9% (inactive)
15,Cc1c(N(C)CS(=O)(=O)O)c(=O)n(-c2ccccc2)n1C,97.7% (inactive)
16,CN1C(=O)/C(=C/c2nc(-c3cccc(F)c3)n3ccccc23)c2ccccc21,89% (inactive)
17,CCCCCCOc1ccc(/C=N/NC(N)=S)cc1,38.7% (inactive)
18,C=C(C)[C@@H]1C/C=C(/C=O)CC[C@@H]2O[C@@]2(C)CC/C=C(\C)CC1,127% (inactive)
19,COc1cc2c(C#N)n3c(c2cc1OC)C(=O)C(c1ccccc1)Oc1ccccc1-3 (stereo not given),50.2% (inactive)
20,O=C(/C=C/c1cc2ccccc2[nH]c1=O)c1ccc(O)cc1,55.5% (inactive)
